In experiment [1] the target is T1, Serine/threonine-protein kinase Nek9 (Homo sapiens) (UniProt Q8TD19).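 Also: each value is a mean percent inhibition of NEK9.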
T1 sequence (whole entry): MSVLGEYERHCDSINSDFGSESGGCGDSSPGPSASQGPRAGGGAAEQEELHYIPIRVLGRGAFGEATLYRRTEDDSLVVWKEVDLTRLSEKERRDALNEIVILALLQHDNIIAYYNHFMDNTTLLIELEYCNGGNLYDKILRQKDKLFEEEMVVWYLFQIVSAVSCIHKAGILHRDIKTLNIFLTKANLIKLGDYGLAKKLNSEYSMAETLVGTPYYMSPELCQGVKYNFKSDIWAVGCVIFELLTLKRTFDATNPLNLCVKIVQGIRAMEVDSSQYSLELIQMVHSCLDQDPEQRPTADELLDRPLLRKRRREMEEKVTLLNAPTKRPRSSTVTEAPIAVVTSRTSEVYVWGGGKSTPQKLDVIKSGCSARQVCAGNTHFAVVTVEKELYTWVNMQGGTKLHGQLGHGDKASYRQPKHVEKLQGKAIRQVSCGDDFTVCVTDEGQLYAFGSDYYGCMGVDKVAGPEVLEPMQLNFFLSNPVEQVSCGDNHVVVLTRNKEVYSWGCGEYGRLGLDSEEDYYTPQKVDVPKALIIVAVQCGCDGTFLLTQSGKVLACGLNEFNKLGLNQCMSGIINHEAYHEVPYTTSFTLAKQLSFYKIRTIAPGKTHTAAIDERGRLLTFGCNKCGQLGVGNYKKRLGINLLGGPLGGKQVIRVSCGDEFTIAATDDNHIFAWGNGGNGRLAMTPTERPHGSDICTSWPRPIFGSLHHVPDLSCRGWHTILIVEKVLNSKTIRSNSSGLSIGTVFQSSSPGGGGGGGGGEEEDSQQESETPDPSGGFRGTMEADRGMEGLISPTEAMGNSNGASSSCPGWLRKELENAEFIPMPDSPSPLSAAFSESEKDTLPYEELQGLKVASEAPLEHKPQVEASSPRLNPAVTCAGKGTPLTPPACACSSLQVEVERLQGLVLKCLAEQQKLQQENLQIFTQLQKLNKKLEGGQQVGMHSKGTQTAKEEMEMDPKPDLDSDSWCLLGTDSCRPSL
The conditions noted are these: at 1 µM.

The target in experiment [2] is Serine/threonine-protein kinase PLK1 (Homo sapiens) (UniProt P53350). The following applies: at 0.1 µM.
Experiment [3] has the same target. The conditions noted are these: at 1 µM.
Experiment [4] addresses T2, Dual specificity protein kinase TTK (Homo sapiens) (UniProt P33981).
T2 sequence (whole entry): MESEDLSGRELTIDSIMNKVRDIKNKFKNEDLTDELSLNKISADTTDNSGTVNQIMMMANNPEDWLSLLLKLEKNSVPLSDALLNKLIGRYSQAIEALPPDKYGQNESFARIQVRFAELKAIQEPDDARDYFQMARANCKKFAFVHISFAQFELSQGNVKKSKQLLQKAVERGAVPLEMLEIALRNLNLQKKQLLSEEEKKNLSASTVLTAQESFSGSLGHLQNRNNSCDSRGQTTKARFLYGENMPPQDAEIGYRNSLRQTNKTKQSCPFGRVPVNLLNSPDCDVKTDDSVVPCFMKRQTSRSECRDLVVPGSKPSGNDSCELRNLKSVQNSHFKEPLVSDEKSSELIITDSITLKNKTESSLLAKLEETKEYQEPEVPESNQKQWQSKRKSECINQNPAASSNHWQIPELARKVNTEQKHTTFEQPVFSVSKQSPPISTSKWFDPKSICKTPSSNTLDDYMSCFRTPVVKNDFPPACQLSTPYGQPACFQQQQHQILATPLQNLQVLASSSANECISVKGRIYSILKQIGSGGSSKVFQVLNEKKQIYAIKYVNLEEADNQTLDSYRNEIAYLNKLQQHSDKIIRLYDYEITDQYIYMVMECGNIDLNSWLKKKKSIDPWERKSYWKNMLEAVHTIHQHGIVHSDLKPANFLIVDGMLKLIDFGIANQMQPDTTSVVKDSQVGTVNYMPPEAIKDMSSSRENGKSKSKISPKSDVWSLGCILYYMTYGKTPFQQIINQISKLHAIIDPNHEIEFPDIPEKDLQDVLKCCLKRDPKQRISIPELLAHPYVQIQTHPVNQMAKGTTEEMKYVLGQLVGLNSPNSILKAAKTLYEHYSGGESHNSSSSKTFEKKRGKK
The conditions noted are these: at 0.1 µM.

The subject of experiment [5] is T3, Receptor-type tyrosine-protein kinase FLT3 (Homo sapiens), P36888 [D835Y].
T3 sequence (whole entry): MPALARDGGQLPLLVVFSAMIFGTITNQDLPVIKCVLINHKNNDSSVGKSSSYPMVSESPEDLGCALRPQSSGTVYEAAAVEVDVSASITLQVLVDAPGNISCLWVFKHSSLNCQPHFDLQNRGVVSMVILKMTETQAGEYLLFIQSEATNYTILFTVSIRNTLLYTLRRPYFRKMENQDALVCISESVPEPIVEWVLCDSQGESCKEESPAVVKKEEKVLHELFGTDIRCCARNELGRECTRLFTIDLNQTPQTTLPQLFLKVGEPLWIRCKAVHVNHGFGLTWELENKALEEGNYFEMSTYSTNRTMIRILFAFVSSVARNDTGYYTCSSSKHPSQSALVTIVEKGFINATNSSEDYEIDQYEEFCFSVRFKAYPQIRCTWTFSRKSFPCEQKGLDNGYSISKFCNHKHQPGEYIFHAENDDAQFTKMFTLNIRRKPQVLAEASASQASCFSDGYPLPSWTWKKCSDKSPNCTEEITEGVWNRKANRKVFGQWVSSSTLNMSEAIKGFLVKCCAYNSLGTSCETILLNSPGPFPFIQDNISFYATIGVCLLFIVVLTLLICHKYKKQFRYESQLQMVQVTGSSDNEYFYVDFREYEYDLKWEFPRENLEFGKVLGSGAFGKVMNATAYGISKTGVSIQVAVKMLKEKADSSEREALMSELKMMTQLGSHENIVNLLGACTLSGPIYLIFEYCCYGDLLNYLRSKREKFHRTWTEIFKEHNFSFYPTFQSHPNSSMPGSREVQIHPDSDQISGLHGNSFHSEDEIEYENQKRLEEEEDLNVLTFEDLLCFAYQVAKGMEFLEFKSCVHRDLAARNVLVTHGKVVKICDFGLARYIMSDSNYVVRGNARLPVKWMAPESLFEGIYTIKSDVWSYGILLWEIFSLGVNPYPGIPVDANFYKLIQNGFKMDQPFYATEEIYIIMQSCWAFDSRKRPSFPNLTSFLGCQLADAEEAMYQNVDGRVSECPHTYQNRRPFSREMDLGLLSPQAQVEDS
The conditions noted are these: at 1 µM.

The target of experiment [6] is Vascular endothelial growth factor receptor 3 (Homo sapiens) (UniProt P35916). The following applies: at 0.1 µM.
The target is the same in experiment [7]. The following applies: at 1 µM.
Experiment [8] deals with Macrophage colony-stimulating factor 1 receptor (Homo sapiens) (UniProt P07333). The conditions noted are these: at 0.1 µM.
For experiment [9] the target is unchanged. The conditions noted are these: at 1 µM.
Experiment [10] concerns the target Tyrosine-protein kinase Fyn (Homo sapiens) (UniProt P06241). The conditions noted are these: at 0.1 µM.
Experiment [11] has the same target. The following applies: at 1 µM.
Experiment [12] concerns the target Tyrosine-protein kinase HCK (Homo sapiens) (UniProt P08631). The following applies: at 0.1 µM.
The target is the same in experiment [13]. The conditions noted are these: at 1 µM.
In experiment [14] the target is Insulin-like growth factor 1 receptor (Homo sapiens) (UniProt P08069). The conditions noted are these: at 0.1 µM.
Experiment [15] shares this target. The conditions noted are these: at 1 µM.
Experiment [16] concerns the target Insulin receptor (Homo sapiens) (UniProt P06213). The following applies: at 0.1 µM.
Experiment [17] has the same target. The conditions noted are these: at 1 µM.
In experiment [18] the target is Insulin receptor-related protein (Homo sapiens) (UniProt P14616). The conditions noted are these: at 0.1 µM.
For experiment [19] the target is unchanged. The conditions noted are these: at 1 µM.
Experiment [20] addresses T4, Tyrosine-protein kinase ITK/TSK (Homo sapiens) (UniProt Q08881).
T4 sequence (whole entry): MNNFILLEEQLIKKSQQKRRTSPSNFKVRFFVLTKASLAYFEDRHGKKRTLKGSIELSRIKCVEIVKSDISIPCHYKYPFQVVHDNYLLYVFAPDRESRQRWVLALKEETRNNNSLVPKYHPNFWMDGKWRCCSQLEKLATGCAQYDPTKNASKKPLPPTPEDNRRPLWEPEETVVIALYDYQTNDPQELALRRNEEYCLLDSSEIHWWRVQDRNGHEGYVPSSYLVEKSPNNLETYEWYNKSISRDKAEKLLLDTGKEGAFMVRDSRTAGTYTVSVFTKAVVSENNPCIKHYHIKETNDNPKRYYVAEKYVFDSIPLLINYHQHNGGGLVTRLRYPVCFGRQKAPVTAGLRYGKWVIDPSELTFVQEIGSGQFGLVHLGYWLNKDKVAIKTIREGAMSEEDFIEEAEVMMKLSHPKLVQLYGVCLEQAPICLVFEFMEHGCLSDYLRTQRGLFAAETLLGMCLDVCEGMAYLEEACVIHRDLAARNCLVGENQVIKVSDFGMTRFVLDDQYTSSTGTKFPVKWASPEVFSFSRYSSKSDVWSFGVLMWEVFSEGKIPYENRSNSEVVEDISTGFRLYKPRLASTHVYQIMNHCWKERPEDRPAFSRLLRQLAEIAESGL
The following applies: at 0.1 µM.

Chain of Insulin-like growth factor 1 receptor (Homo sapiens) (P08069 31-736 limits assumed): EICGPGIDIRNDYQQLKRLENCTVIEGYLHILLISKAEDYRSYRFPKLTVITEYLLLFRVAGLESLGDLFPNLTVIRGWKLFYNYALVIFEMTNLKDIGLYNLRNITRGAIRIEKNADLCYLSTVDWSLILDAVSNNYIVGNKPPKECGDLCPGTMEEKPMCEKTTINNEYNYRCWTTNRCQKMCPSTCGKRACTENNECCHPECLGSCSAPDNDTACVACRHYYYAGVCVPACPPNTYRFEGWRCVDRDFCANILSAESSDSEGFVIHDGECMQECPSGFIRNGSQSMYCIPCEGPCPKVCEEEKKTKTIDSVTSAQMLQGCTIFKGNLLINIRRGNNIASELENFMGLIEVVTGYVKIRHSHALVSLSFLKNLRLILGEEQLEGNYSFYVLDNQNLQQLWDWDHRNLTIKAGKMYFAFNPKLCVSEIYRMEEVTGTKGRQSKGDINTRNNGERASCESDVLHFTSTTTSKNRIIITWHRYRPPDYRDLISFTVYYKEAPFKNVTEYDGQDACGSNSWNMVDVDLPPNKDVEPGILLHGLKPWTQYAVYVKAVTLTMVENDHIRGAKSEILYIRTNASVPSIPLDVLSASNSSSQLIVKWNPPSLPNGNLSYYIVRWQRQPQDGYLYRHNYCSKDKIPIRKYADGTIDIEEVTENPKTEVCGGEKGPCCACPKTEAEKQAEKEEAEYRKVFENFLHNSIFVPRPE
Chain of Insulin-like growth factor 1 receptor (Homo sapiens) (P08069 741-1367 limits assumed): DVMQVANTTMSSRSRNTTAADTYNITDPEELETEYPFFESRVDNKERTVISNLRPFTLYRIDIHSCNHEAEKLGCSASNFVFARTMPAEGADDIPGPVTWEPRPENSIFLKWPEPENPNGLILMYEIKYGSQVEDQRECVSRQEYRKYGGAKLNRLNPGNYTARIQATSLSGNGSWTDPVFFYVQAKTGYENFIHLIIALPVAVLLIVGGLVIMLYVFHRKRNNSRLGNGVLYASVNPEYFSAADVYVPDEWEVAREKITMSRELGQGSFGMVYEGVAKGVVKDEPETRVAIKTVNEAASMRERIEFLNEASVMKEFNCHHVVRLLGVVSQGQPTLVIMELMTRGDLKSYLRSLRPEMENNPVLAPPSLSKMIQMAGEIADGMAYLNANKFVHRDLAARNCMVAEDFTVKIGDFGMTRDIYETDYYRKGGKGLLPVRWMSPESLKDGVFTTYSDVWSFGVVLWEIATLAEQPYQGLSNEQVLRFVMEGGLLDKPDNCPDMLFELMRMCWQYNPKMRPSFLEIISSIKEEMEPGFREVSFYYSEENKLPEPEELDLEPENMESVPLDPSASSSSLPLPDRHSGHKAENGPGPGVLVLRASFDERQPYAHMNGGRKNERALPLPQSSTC
Chain of Insulin receptor-related protein (Homo sapiens) (P14616 27-742 limits assumed): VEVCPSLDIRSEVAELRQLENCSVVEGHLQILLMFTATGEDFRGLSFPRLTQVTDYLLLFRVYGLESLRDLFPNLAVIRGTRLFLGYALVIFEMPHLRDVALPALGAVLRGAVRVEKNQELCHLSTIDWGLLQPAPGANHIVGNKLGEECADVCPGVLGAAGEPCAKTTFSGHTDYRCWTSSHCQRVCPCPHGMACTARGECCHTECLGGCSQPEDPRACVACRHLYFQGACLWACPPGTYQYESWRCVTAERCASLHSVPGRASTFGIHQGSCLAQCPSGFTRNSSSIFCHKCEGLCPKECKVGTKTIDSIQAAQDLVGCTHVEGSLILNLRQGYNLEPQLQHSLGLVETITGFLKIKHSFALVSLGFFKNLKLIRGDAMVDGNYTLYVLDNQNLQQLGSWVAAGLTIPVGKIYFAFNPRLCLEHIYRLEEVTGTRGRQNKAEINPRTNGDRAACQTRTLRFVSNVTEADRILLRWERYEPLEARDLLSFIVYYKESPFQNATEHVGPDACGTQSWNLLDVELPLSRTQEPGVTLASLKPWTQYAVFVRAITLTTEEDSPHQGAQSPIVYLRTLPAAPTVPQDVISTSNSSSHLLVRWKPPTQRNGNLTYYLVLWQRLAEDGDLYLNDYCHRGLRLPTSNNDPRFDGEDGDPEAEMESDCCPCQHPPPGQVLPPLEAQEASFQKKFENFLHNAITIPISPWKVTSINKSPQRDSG
Chain of Insulin receptor-related protein (Homo sapiens) (P14616 747-1297 limits assumed): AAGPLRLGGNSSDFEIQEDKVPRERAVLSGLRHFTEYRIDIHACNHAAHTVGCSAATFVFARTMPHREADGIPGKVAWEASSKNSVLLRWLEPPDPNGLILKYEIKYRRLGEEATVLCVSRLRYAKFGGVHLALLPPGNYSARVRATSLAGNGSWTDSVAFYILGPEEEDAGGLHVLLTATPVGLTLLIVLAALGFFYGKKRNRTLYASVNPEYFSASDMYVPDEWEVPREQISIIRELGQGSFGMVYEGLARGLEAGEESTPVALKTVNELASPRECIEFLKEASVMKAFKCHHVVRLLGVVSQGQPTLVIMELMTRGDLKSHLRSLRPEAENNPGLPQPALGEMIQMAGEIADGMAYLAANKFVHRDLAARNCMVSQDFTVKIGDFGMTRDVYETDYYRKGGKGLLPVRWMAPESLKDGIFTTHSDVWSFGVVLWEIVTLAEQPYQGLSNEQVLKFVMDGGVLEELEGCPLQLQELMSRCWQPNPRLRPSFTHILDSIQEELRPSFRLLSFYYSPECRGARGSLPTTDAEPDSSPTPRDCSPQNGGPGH
Chain of Macrophage colony-stimulating factor 1 receptor (Homo sapiens) (P07333 whole entry): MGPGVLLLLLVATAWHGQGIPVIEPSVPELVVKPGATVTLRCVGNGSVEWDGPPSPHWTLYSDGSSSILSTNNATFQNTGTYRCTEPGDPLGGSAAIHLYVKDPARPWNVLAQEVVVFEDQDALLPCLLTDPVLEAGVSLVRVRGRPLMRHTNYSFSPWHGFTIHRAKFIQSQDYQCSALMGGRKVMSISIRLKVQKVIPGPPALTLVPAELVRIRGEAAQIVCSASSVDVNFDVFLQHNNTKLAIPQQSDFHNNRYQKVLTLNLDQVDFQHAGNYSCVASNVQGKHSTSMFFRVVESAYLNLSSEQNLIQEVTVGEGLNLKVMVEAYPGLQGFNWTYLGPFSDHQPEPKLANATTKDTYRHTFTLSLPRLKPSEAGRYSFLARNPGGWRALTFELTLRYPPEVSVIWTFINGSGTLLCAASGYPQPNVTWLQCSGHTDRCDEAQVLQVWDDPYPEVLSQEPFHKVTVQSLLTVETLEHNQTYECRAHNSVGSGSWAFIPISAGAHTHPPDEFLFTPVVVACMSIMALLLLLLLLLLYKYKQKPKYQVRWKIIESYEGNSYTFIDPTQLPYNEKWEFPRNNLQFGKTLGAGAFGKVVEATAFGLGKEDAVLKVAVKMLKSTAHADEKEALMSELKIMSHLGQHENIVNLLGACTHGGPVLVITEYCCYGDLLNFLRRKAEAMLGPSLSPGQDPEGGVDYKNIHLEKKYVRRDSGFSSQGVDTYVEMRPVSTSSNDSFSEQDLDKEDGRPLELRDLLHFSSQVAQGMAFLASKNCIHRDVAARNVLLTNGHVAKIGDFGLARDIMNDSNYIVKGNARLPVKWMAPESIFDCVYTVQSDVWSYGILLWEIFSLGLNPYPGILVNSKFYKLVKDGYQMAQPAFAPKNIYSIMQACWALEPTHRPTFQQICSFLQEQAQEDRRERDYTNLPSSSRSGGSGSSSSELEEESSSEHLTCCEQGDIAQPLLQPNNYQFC
Chain of Serine/threonine-protein kinase PLK1 (Homo sapiens) (P53350 whole entry): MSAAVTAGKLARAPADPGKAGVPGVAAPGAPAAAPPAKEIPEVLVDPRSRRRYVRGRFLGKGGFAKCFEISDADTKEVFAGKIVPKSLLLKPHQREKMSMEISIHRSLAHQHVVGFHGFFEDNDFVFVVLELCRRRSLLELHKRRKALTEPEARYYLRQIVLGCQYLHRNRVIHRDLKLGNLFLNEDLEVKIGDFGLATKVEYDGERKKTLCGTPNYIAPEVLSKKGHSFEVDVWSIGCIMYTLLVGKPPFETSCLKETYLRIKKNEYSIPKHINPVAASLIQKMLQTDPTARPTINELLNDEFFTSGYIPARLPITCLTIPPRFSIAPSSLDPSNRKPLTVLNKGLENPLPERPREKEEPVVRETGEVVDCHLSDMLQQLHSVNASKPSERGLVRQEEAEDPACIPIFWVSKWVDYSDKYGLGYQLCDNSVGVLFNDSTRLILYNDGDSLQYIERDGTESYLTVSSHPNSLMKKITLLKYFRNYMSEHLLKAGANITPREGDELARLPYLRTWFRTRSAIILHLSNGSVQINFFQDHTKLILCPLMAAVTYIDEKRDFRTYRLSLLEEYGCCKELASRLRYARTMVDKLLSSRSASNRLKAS
Chain of Tyrosine-protein kinase Fyn (Homo sapiens) (P06241 2-537 limits assumed): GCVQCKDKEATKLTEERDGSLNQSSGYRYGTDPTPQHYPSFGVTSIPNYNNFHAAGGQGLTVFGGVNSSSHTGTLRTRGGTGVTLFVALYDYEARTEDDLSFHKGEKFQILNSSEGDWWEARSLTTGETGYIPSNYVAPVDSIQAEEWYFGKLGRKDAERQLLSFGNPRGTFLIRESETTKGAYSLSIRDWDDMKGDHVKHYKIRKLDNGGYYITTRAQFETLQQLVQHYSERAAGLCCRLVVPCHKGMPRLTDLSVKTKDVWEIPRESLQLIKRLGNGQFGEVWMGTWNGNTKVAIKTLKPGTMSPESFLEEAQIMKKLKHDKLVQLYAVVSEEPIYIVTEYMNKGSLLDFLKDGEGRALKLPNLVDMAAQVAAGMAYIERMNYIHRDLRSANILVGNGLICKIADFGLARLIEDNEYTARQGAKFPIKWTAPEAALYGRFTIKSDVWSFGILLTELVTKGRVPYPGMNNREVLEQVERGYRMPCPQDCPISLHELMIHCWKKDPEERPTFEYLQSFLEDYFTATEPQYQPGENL

Take `N#Cc1cccc(Nc2ncc(-c3ccccc3)o2)c1`: the inhibition (in general, the change of the read-out against control, counted positive when it falls) in experiment [1] was 4.83%; in [2] it was 2.12%; in experiment [3], 1.8%; in experiment [4], 6.6%; in [5] it was 9.89%; in experiment [6], -0.11%. The inhibition in [7] is 3.1%; in [8], 3.05%; in [9], 14.6%; in experiment [10], 1.43%; in [11], 10.8%; in [12], 0.69%. Besides, the inhibition in [13] was 7.33%; in experiment [14], 0.34%; in [15], 0.27%; in [16] it was 1.81%; in experiment [17] it was 4.42%; in experiment [18], 0.61%. In addition, the figures for the inhibition in experiment [19] and in [20] were -0.06% and 1.16%, respectively.
`CCS(=O)(=O)c1ccc(OC)c(Nc2ncc(-c3cccc(F)c3)o2)c1`: the inhibition was determined as 16.1% in experiment [1]; 7.8% in experiment [2]; 9.98% in experiment [3]; 10.5% in experiment [4]; 60.3% in experiment [5]; 36.4% in [6]. For the same compound, the inhibition in [7] was found to be 86.8%; in experiment [8], 33.7%; in [9] it was 66.7%; in [10], 30.1%; in experiment [11], 72.4%; in [12], 33%. Also, the inhibition came to 74.3% in experiment [13]; 5.72% in experiment [14]; 6.74% in experiment [15]; 7.03% in [16]; 8.47% in experiment [17]; 2.84% in experiment [18]. The inhibition in experiment [19] is 4.59%; in experiment [20] it was 2.16%.
Take `CS(=O)(=O)CCNCc1ccoc1-c1ccc2ncnc(Nc3ccc(OCc4ccccc4)cc3)c2c1`: the inhibition in experiment [1] came to 1.8%; in experiment [2], 2.42%; in experiment [3] it was 3.33%; in experiment [4] it was 3.38%; in [5] it was 2.16%; in experiment [6], 2.25%. In addition, the inhibition in [7] was 2.83%; in [8] it was -0.38%; in experiment [9], 6.09%; in [10] it was 1.81%; in experiment [11] it was 7.94%; in [12], 0.7%. The inhibition was 5.65% in [13]; 1.37% in experiment [14]; -0.73% in experiment [15]; 0.36% in experiment [16]; 1.13% in experiment [17]; -1.72% in experiment [18]. Also, the values for the inhibition in [19] and in [20] were 0.44% and -0.12%, respectively.

Values taken from ChEMBL document CHEMBL1961873, “Compounds: GSK PKIS; Assays: Nanosyn kinase panel” (2012).
